Compounds without any hit were thinned out: in the full panel of roughly 83,000, 20% have a hit.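 Percent growth is the endpoint: 0 to 100 indicates growth inhibition (40 means 60% inhibition), 0 means no net growth, and negative values indicate cell death.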 Unmarked numbers belong to inactive results. Activity calls are given as the source filed them.
Each molecule was assayed on HCC-2998 colon (assay: NCI-60 one-dose screen, 48 h (100 = growth as untreated, 0 = no growth, -100 = all killed)). Settings: 10 µM unless noted.
Experimental: Growth inhibition of the HCC-2998 human tumor cell line is measured as a screen for anti-cancer activity. Cells are grown in 96 well plates and exposed to the test compound for 48 hours. Compounds are tested at a single concentration, which is 10^-5 M for most compounds. The reported endpoint is percent growth (GI% or GIPRCNT), where numbers from 0 - 100% represent growth inhibition, and numbers from -100% - 0 represent cell death. For example, a value of 40 represents 60% growth inhibition. A value of 0 means no net growth occurred over the course of the experiment. A value of -40 indicates 40% of cells at the beginning of the experiment died by the end of the experiment. A value of -100 means all cells are dead at the end of the experiment.
NCI-60 Human Tumor Cell Lines Screen was performed using the standard one-dose NCI protocol, which is described in more detail at https://dtp.cancer.gov/discovery_development/nci-60/default.htm.
Compounds with GIPRCNT values below 10 were considered active. Activity score was based on GIPRCNT using the following formula: […]
Score is 0 for GIPRCNT values of 100 or above, 50 for GIPRCNT values of 0, and 100 for GIPRCNT values of -100.
With `COc1ccc(/C(=C/c2cc(OC)c(OC)c(OC)c2)[N+](=O)[O-])cc1` the growth was 91.5%. For `COc1cc(NS(C)(=O)=O)ccc1Cc1c2ccccc2nc2ccccc12`, the growth was 11.9%. With `Cc1ccc2oc(=O)cc(C3C(C#N)=C(N)Oc4c3ccc3ccccc43)c2c1` (stereo not given) the growth was 91.4%. `Cc1cc(O[C@@H]2O[C@@H](C)[C@H](O)[C@@H](O)[C@H]2O)c2c3c(c(O[C@@H]4O[C@@H](C)[C@H](O)[C@@H](O)[C@H]4O)cc2c1)C(=O)c1c(O)cccc1C3=O` was tested, and the growth was 91.1%. With `COC(=O)c1ccc2c(c1)Oc1ccc(Cl)cc1-c1cc(C)nn1-2` the growth was 100%. For `COc1ccc(/C=C/C(=O)c2ccc(Oc3ncnc4ccccc34)cc2)cc1OC`, the growth was 29.1%. With `Oc1ccc(O)c(-[n+]2ccccc2)c1` the growth was 102%. With `Cc1cc2c(cc1C)N(C(=O)CCl)CCN2C(=O)CCl` the growth was -97.9% (active). Molecule `CCCOC(=O)c1ccc([N+](=O)[O-])o1` has a growth of 121%. With `Nc1ncnc2c1c(C(F)(F)F)cn2[C@@H]1O[C@H](CO)[C@@H](O)[C@H]1O` the growth was 7.21% (active). Molecule `Nc1ncnc2c1c(-c1ccc(Oc3ccccc3)cc1)nn2C[C@@H]1SSC[C@H]1O` has a growth of 88.4%. Molecule `CCCCCC/C=N/Nc1ccc([N+](=O)[O-])cn1` has a growth of 85.9%. `CNC(=O)NN` showed a growth of 101%. For `Cc1ccc(-c2cc(-c3nnc(SCC(=O)c4ccccc4)o3)c3ccccc3n2)cc1`, the growth was 99.6%. For `OCc1cnccc1NC12CC3CC(CC(C3)C1)C2`, the growth was 105%. `CCN(CC)CCNCC(O)Cc1ccc(OC)cc1` (stereo not given) gave a growth of 101%. `CC1=C2C(=C[C@@](C)(CO)[C@@H]2OC(=O)N(C)CCN(C)C(=O)OC(C)(C)C)C(=O)[C@](C)(O)C12CC2` showed a growth of 75.8%. `O=C(Nc1ccc(-n2cc(-c3ccncc3)c(-c3ccc(O)c(Cl)c3)n2)cc1)c1cc(C(F)(F)F)cc(C(F)(F)F)c1` showed a growth of 83.6%. In the case of `O=[N+]([O-])c1cccc(C2c3ccccc3Oc3ccccc32)c1`, the growth is reported as 91.1%. In the case of `O=C(O)c1ccc(-n2cc(/C=N/Nc3ccc(Cl)cc3)c(-c3ccc(F)c(F)c3)n2)cc1`, the growth is reported as 82.6%. For `Cc1ccc(N(CC2=NCCN2)c2cccc(O)c2)cc1`, the growth was 103%. `Cc1cc(SCc2ccc(Cl)cc2Cl)nc(SCc2ccc(Cl)cc2Cl)n1` showed a growth of 100%. Molecule `O=C(O)c1cn(C2CC2)c2cc(N3CCN(C(=O)CSc4nc(NS(=O)(=O)c5ccccc5)cc(=O)[nH]4)CC3)c(F)cc2c1=O` has a growth of 91.7%. Work on `NC(=O)C1=C[C@H]2[C@H]3C=C[C@@]2(O)C(=O)O[C@@H]3O1` yielded a growth of 91.6%. In the case of `Cc1ccc(=O)n(-c2ccc(Br)cc2F)c1`, the growth is reported as 106%. With `CC(C)[C@@H]1NC(=O)[C@]2(C)CSC(=N2)c2ccnc(c2)CNC(=O)C[C@@H](/C=C/CCS)OC1=O` the growth was -66.5% (active). `S=c1ssnc1-c1ccccn1` was tested, and the growth was 50.8%. For `CC1OC(n2c3ccccc3c3c4c(c5c6ccccc6[nH]c5c32)C(=O)N(CCN[C@@H]2CCC[C@H]2N)C4=O)CC(O)C1O` (stereo not given in full), the growth was -9.5% (active). `CN(C)c1ccc(/C=N/n2c(-c3cc(F)c(Cl)cc3Cl)nn(CN3CCOCC3)c2=S)cc1` was tested, and the growth was 111%. `Cc1nc(N)nc(SCc2ccccc2)c1Br` gave a growth of 117%. Work on `CCCC(=O)Oc1ccc(/C(=C(\C)c2ccc(OC)cc2)c2ccc(OCCN3CCCCC3)cc2)cc1` yielded a growth of 91%. `CNCCCOc1c(Br)cc(CCNC(=O)/C(Cc2ccc(OC)c(Br)c2)=N/O)cc1Br` was tested, and the growth was 46%. In the case of `Cc1cccc[n+]1CCC[n+]1ccccc1C`, the growth is reported as 107%. `Cc1cccc(NC(=O)CCc2ccc(N3C(N)=NC(N)=NC3(C)C)cc2)c1` was tested, and the growth was 33.3%. Molecule `CC(CN(C)C)CN1c2ccccc2CCc2ccccc21` (stereo not given) has a growth of 54.6%. For `O=C(Cn1c2ccccc2c2ccncc21)N/N=C\c1ccc2ccccc2c1`, the growth was 74.5%. `ClC1c2ccccc2CCc2ccccc21` showed a growth of 107%. For `COc1cccc(C2CC(c3cc(OC)c(OC)c(OC)c3)=NN2)c1` (stereo not given), the growth was 83.2%. In the case of `N#CC1=C(N)Oc2c(ccc3ccccc23)C1c1cc(=O)oc2ccc(Cl)cc12` (stereo not given), the growth is reported as 36.6%. `O=C(Nc1ccc(-n2ccc3c(NC(=O)c4ccccc4)nccc32)cc1)Nc1cccc(C(F)(F)F)c1` was tested, and the growth was 67.8%.

Reference: PubChem BioAssay (NCI)
